For 20 molecules, growth inhibition results are on record in PubChem BioAssay (NCI).

Structures are written as SMILES. Where “and” joins values, the source holds several entries; their conditions need not be identical. Equal values may be shown once. This is part of a sample that, as a whole, favours compounds with a hit. Of some 79,000 tested, about 15% had one in any assay. Values without a mark were called inactive. Calls of active or inactive are those of the source. Rule as the data show it: active = growth inhibition above about 70%; inactive = the rest.

A short description of test [1]: NCI Yeast Anticancer Drug Screen. Data for the rad50 strain (AID 155).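 Also: 0% = growth of vehicle-only cultures of the same strain.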 Particulars: S. cerevisiae rad50 strain growth inhibition, active compounds read high; at 50.0 µM unless noted. Put shortly:
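Genetically altered yeast (DNA repair pathway); compound treatment; growth inhibition vs vehicle ctrl.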

Test [2] in a line: NCI Yeast Anticancer Drug Screen. Data for the mec2-1 strain (AID 157). The following applies: S. cerevisiae mec2-1 strain, active compounds read high; at 50.0 µM unless noted. Summed up:
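Compounds were applied to mec2-1 yeast cells. Their growth was then compared with that of vehicle-treated cultures to give growth inhibition.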

Test [3] can be described thus: NCI Yeast Anticancer Drug Screen. Data for the sgs1 mgt1 strain (AID 161).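 Also: 0% = growth of cultures given vehicle only.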 The following applies: S. cerevisiae sgs1 mgt1 strain, active compounds read high; at 50.0 µM unless noted. Summed up: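 Yeast cells carrying a defined DNA-repair defect were exposed to test compounds. Growth inhibition was measured relative to vehicle-treated controls.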
Test [4] can be described thus: NCI Yeast Anticancer Drug Screen. Data for the cln2 rad14 strain (AID 165).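 Also: 0% = growth equal to vehicle treated cultures.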 The following applies: S. cerevisiae cln2 rad14 strain, active compounds read high; at 50.0 µM unless noted. Put shortly:
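Strain: cln2 rad14 yeast, altered in cell cycle control and DNA damage repair. Read-out: growth inhibition vs vehicle.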

A short description of test [5]: NCI Yeast Anticancer Drug Screen. Data for the bub3 strain (AID 167). Particulars: S. cerevisiae bub3 mutant strain, active compounds read high; at 50.0 µM unless noted. Put shortly:
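Yeast carrying a defined mutation is treated with each compound, and growth is compared with that of vehicle-exposed cells to give inhibition.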

Test [6] is described as follows: NCI Yeast Anticancer Drug Screen. Data for the mlh1 rad18 strain (AID 175). Particulars: S. cerevisiae mlh1 rad18 strain growth inhibition, active compounds read high; at 50.0 µM unless noted. Summed up:
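A repair-deficient yeast strain is exposed to test compound, and growth is scored relative to vehicle-treated controls.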

On to `O=C1Oc2ccccc2C(=O)/C1=C/N1C(=O)N/C(=C\c2cccc(O)c2)C1=O`, for which the growth inhibition in test [1] is 21.9%; in test [2], 19.9%; in test [3], 37.6%; in test [4], 45.5%; in test [5] it was 15.7%; in test [6], -7.5%.

Turning to `COc1ccc(N(C(=O)NCCO)c2ccccc2)cc1`, the growth inhibition was -3.75% in test [1]; -15.8% in test [2]; 14.9% in test [3]; 14.6% in test [4]; -2.3% in test [5]; 26.7% in test [6].

Regarding `C[C@H](CCC1=NCCN1)[C@H]1CC[C@H]2[C@@H]3CC[C@@H]4C[C@H](O)CC[C@]4(C)[C@H]3CC[C@]12C`, the growth inhibition is 91.6% (active) in test [1]; 92.8% (active) in test [2]; 91.2% (active) in test [3]; 91.6% (active) in test [4]; 91.1% (active) in test [5]; 91% (active) in test [6].

In the case of `COc1cc2c(cc1OC)C(Cl)C(c1ccc(Br)cc1)=C2Cl` (stereo not given), the growth inhibition in test [1] is 36.9%; in test [2] it was 67.3%; in test [3] it was 72.5% (active); in test [4], 48.3%; in test [5] it was 55.4%; in test [6], 32.8%.

`C(=Nc1cccc2ccccc12)c1cccs1`: the growth inhibition is -8.95% in test [1]; -4.85% in test [2]; 2.6% in test [3]; -19% in test [4]; 0.25% in test [5]; -19.8% in test [6].

As for `ONC(CC(O)(NO)NO)c1ccccc1` (stereo not given), the growth inhibition in test [1] was -32.7%; in test [2] it was -32%; in test [3] it was -20.6%; in test [4], 12.6%; in test [5] it was -28.1%; in test [6], -25.9%.

Consider `CC(C)OC(=O)Nc1ccc(O)cc1`, for which the growth inhibition in test [1] is 10.8%; in test [2], -6.7%; in test [3], -2.45%; in test [4], -19.4%; in test [5] it was -3.45%; in test [6], -5.7%.

As for `N#Cc1c(O)c(N=Nc2ccc(Cl)cc2)c(=O)n2c1[nH]c1ccccc12`, the growth inhibition in test [1] was 11.6%; in test [2], 14.2%; in test [3] it was 21.2%; in test [4], 28.9%; in test [5], 10.5%; in test [6] it was 18.7%.

On to `CSC(=N)N`, for which the growth inhibition in test [1] is -8.55% and -15.6%; in test [2], -18.2% and -17.4%; in test [3], -52.2%; in test [4] it was -46%; in test [5], 1.45%; in test [6] it was -2.95% and -29.8%.

Take `N#Cc1c(-c2ccccc2Cl)c(-c2ccccc2Cl)nn(CCO)c1=O`: the growth inhibition in test [1] is 16.9%; in test [2], 7.2%; in test [3], 13.4%; in test [4], 9.35%; in test [5] it was 10.2%; in test [6] it was 27.5%.

On to `Cc1cc(=O)n(-c2ccccc2)c(=O)[nH]1`, for which the growth inhibition in test [1] is 1.2%; in test [2], 1.95%; in test [3] it was 1.5%; in test [4] it was 1.2%; in test [5], -4.25%; in test [6], -12%.

Regarding `c1ccc(CC2=NCCO2)cc1`, the growth inhibition in test [1] was -5.55%; in test [2], 2.25%; in test [3], -3.3%; in test [4] it was -33%; in test [5], 3.85%; in test [6] it was -25.9%.

With `COc1cc2ccc(Cc3nccc4cc(OC)c(OC)cc34)cc2cc1OC`, the growth inhibition in test [1] was 98.4% (active); in test [2], 98.5% (active); in test [3], 99% (active); in test [4] it was 91% (active); in test [5], 97% (active); in test [6], 98.2% (active).

Take `O=C(O)CN(CCCN(CC(=O)O)CC(=O)O)CC(=O)O`: the growth inhibition in test [1] is -5%; in test [2], 0.85%; in test [3], -2.5%; in test [4] it was -14%; in test [5], -7.4%; in test [6], -30.2%.

For `O=C(Cc1nc2ccccc2o1)C(=O)Nc1ccccc1C(F)(F)F`, the growth inhibition in test [1] is -16.5%; in test [2], -4.9%; in test [3], -2.8%; in test [4], 7.2%; in test [5], 2.75%; in test [6] it was 17.6%.

`O=C(CO[N+](=O)[O-])OC/C=C/c1ccccc1`: the growth inhibition in test [1] is -4.25%; in test [2] it was 5.35%; in test [3], -2%; in test [4], -0.65%; in test [5], 2.55%; in test [6], 8.6%.

On to `CN(C)c1ccc(/C=C/C=C2\C=Cc3ccccc32)cc1`, for which the growth inhibition in test [1] is 0.55%; in test [2], -17.9%; in test [3], -6%; in test [4], -26.2%; in test [5] it was -0.25%; in test [6], -2.75%.

Regarding `Cc1cccc(OC(=O)NC2CCCCC2)c1`, the growth inhibition in test [1] is 3.5%; in test [2], -4.25%; in test [3] it was -13.2%; in test [4], -72.3%; in test [5] it was 6.5%; in test [6] it was -13.3%.

For the molecule `O=C1N(Cc2ccccc2)CCN1Cc1ccccc1`, the growth inhibition was -37.1% in test [1]; -24.6% in test [2]; -11.7% in test [3]; 20.2% in test [4]; 0.6% in test [5]; -22.9% in test [6].

For the molecule `O=P(O)(O)OC1OC(CO)C(O)C(O)C1O` (stereo not given), the growth inhibition was -16.5% in test [1]; -26.2% in test [2]; -3.9% in test [3]; -25.6% in test [4]; -24.8% in test [5]; -4.75% in test [6].
